Reference: PubChem BioAssay
Values without a mark were called inactive.

Assay: optical density shifts of acrAB sulA E. coli – strain DRC41, OD650, 48 h, E. coli filamentation inducer project, primary screen (AID 1152);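 also: E. coli MC1000 strain DRC41 lacking acrAB efflux pump and sulA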
Conditions: higher = more signal, called active from +8 up or from −8 down

SMILES	z-score
C=CCN1C(=O)[C@@]2(Cc3ccccc31)N=C(c1ccc(OCCCO)cc1)O[C@H]2c1ccccc1	0.613
[N-]=[N+]=Nc1ccccc1[C@@H]1OC(c2ccc(OCCCO)cc2)=N[C@]1(CCS(=O)(=O)c1ccccc1)C(N)=O	0.307
CN(C)C(=O)[C@@]1(CCS(=O)(=O)c2ccccc2)COC(c2ccc(OCCCO)cc2)=N1	0.276
CCOC(=O)C[C@H]1[C@H](OC(=O)c2cc3ccccc3oc2=O)[C@@H](NC(=O)c2ccccc2)c2cc(OCCCO)ccc2N1C(=O)c1ccc2ccccc2n1	0.0582
C=CCOC(=O)[C@H]1[C@@H]2C(=O)O[C@@H](c3ccccc3)[C@@H](c3ccccc3)N2[C@@H](c2ccc(OCCOC(=O)[C@H]3C[C@H]4C(=O)N[C@@H](CCCCNC(C)=O)C(=O)N4[C@H]3c3cccc(OCCO)c3)cc2)[C@]12C(=O)Nc1ccccc12	-0.0842
CC(C)C(CO)N1C(=O)[C@@H]2C3C(=O)OCCC/C=C\[C@H]3OC23C=CCN(CCN2CCOCC2)C(=O)[C@@H]13 (stereo not given in full)	-0.385
O=C(NCCN1CCOCC1)C1N=C(c2ccc(OCCCO)cc2)N(c2ccccc2)O1 (stereo not given)	0.759
COC(=O)[C@@]1(Cc2ccccc2)[C@H]2c3cc(C(=O)N4CCCC4)n(Cc4ccc(S(C)(=O)=O)cc4)c3C[C@H]2CN1C(=O)c1ccccc1	-0.94
O=C1[C@@]23C=C(Br)[C@H](C[C@@H]2CCOC3)[C@@]12CO2	-0.0625
O=C(c1ccccc1)N1C(=O)[C@]2(COC(c3ccc(OCCCO)cc3)=N2)Cc2ccccc21	-0.788
Cc1nc2cc(Br)ccc2c(=O)o1	0.776
CCCCC(CC)C(O)C1C=CC2C(=O)N(Cc3ccccc3)C(=O)C2N1n1cnnc1 (stereo not given)	-1.5
CC(C)C(O)C1C=CC2C(=O)NC(=O)C2N1Nc1ccc(Cl)cc1Cl (stereo not given)	-1.3
COCCOC(=O)N1C(=O)[C@@]2(c3ccccc31)[C@H](c1ccc(O)cc1)N1[C@H](c3ccccc3)[C@H](c3ccccc3)OC(=O)[C@H]1[C@@H]2C(=O)Nc1nc2ccccc2s1	0.894
CC(C)C(=C=CC[C@@H](O)c1ccc(OCCO)cc1)C[C@@H](O)COCc1ccccc1	1.45
O=C1C2C=CC(C(O)Cc3ccccc3)N(n3cnnc3)C2C(=O)N1Cc1ccccc1 (stereo not given)	-1.07
COCCOC(=O)N1C(=O)[C@@]2(c3cc(C#Cc4ccc(OC)cc4)ccc31)[C@H](c1ccc(O)cc1)N1[C@H](c3ccccc3)[C@H](c3ccccc3)OC(=O)[C@H]1[C@@H]2C(=O)N1CCc2cc(OC)c(OC)cc2C1	0.892
COc1cc2c(cc1O)C(C1CC1)N(Cc1sc3ccccc3c1Cl)CC2 (stereo not given)	-1.54

SMILES	z-score
CC(C)C(=C=CC[C@H](O)c1ccc(OCCO)cc1)CCO	-0.595
CC(=O)NCCCC[C@@H]1NC(=O)[C@@H]2C[C@H](C(=O)NCCCCCNC(=O)CS)[C@H](c3cccc(OCCO)c3)N2C1=O	1.52
NC(=O)NCC#Cc1ccc2c(c1)[C@]1(C(=O)N2)[C@H](c2ccc(O)cc2)N2[C@H](c3ccccc3)[C@H](c3ccccc3)OC(=O)[C@H]2[C@@H]1C(=O)O	-0.876
COc1cc(Br)cc(C(O)C2C=CC3C(=O)N(C)C(=O)C3N2N2CCCCC2)c1OC (stereo not given)	-1.8
COc1ccc(CCNC(=O)[C@@H]2c3ccccc3C(=O)N(Cc3ccccc3Cl)[C@H]2c2ccc(CO)cc2)cc1	-0.497
CCCCN1CC=CC23O[C@@H]4C=CCCOC(=O)C4[C@H]2C(=O)N(CCCCCCO)[C@@H]3C1=O (stereo not given in full)	-0.288
CCOC(=O)C[C@H]1[C@H](OC(=O)c2ccc(C(=O)c3ccccc3)cc2)[C@@H](NC(=O)c2ccccc2)c2cc(OCCCO)ccc2N1C(=O)c1ccc2ccccc2n1	0.181
C=CCOC(=O)[C@H]1[C@@H]2C(=O)O[C@@H](c3ccccc3)[C@@H](c3ccccc3)N2[C@@H](c2ccc(OCCOC(=O)[C@H]3C[C@H]4C(=O)N[C@@H](CCCC[N+](C)(C)C)C(=O)N4[C@H]3c3ccc(O)cc3)cc2)[C@]12C(=O)Nc1ccc(I)cc12	-0.535
CC(CO)N1C(=O)[C@@H]2C3C(=O)OCCC/C=C\[C@H]3OC23C=CCN(C(C)(C)C)C(=O)[C@@H]13 (stereo not given in full)	0.458
CC1CC/C=C\[C@H]2OC34C=CCN(C(C)(C)C)C(=O)[C@H]3N(C(C)CO)C(=O)[C@@H]4C2C(=O)O1 (stereo not given in full)	-0.265
COc1ccc(C#Cc2ccc3c(c2)[C@]2(C(=O)N3)[C@H](C(=O)Nc3nc4ccccc4s3)[C@H]3C(=O)O[C@H](c4ccccc4)[C@H](c4ccccc4)N3[C@@H]2c2ccc(O)cc2)cc1	0.663
C=CCC(OC(C)=O)[C@@H]1[C@@H](N(Cc2ccc(-c3ccccc3)cc2)C(=O)Cc2ccc(OC)cc2)c2cc(OCCCO)ccc2N1C(=O)Cc1ccc2ccccc2c1 (stereo not given in full)	-0.59
CN1C(=O)C2C=CC(C(O)C#Cc3ccccc3)N(N3CCCCC3)C2C1=O (stereo not given)	-0.381
C=CC(=C)[C@H]1Oc2ccccc2S(=O)(=O)N2CCC[C@@H]12	-0.829
C=CCC(OC(C)=O)[C@@H]1[C@@H](N(Cc2ccc(-c3cccc(C(F)(F)F)c3)o2)C(=O)c2ccc(C)cc2)c2cc(OCCCO)ccc2N1C(=O)Cc1ccc2ccccc2c1 (stereo not given in full)	1.93
COCCOC(=O)N1C(=O)[C@@]2(c3cc(C#CCC(C(=O)OC)C(=O)OC)ccc31)[C@H](C(=O)N1CCN(c3ncccn3)CC1)[C@H]1C(=O)O[C@H](c3ccccc3)[C@H](c3ccccc3)N1[C@@H]2c1ccccc1OCCO	-0.646
CC(C)=CCCC(C)=CC(O)C1C=CC2C(=O)N(C)C(=O)C2N1Nc1ccccc1 (stereo not given)	-1.5
